GRIN3A LBD mod: NR3A (human) ligand-binding domain modulation; 340,000 compounds, 2.5% hits; AID 1259313; Tm shift relative to glycine control, % at 25 µM; NR3A LBD differential scanning fluorimetry, Tm shift; 0% = protein alone, 100% = glycine-bound protein;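 active = melting temperature shift of at least 10% of the positive control shift, at one fixed dose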
Vif inh: inhibitors of HIV Vif. HEK293T cells, Vif self-association by quenched fluorescence, imaging, 24 h. inhibition, % at 7.49 µM. 340,000 compounds, 0.35% hits. AID 602346; in the data active = inhibition above about 50%, passing the limit was not always enough; inconclusive = no clear call, values can overlap the other calls; inactive = below about 31%
SKN-1 block: inhibitors of C. elegans SKN-1; C. elegans VP596 Pgst-4::GFP/RFP ratio, acrylamide-induced, 24 h; inhibition, % at 21.8 µM; 360,000 compounds, 0.49% hits;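 active = interference check ratio from 0.5 to 1.5 plus GFP to RFP signal ratio inhibition reaching or exceeding a fixed threshold, cut at about 30% in these data, passing the limit was not always enough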
SMARCA2 act: SMARCA2 function activation, primary screen; activation, % at 9.1 µM; MG213 cells, MMTV-luciferase reporter, dexamethasone, overnight; AID 652017; 370,000 compounds, 1% hits; in the data active = activation above about 7.8%;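 also: 0% = vehicle wells and 100% = reference activator wells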
esBAF inh: SWI/SNF esBAF complex inhibition; mouse ES cells, Bmi1-luciferase knock-in reporter, 24 h; 100% = twice the neutral-well signal; reporter increase, % at 12.5 µM; 350,000 compounds, 2% hits; AID 602393; in the data active = activation above about 40%; inconclusive = no clear call, values can overlap the other calls;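 also: 0% = median of the plate's neutral control wells and 100% = double that signal; a rise in the Bmi1 reporter signal indicates esBAF inhibition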
NadD block: inhibitors of Staphylococcus aureus NadD. purified NadD enzyme, colorimetric absorbance read-out. inhibition, % at 20 µM. 360,000 compounds, 0.78% hits. AID 602399; in the data active = inhibition above about 26%
An asterisk follows results filed as active; i = inactive; u = inconclusive; x = no result given. This is a sample that favours compounds with a hit; in the whole collection about 5.2% have one here.

SMILES	GRIN3A LBD mod	Vif inh	SKN-1 block	SMARCA2 act	esBAF inh	NadD block
CCCN1[C@@H]2c3ccc(-c4cccc(C(=O)N(C)C)c4)c(=O)n3C[C@@H]2[C@@H](CO)[C@@H]1C(=O)NCCOC	x	x	x	x	9	x
CC(=O)Cc1nsc(NC(=O)c2cccc(F)c2)n1	-1	6	-2	4	61*	-1
CCn1c(SCc2ccc(C(=O)Nc3nccs3)cc2)nnc1-c1ccc(N)cc1	-3	54*	5	-2	14	10
Cc1nn(-c2ccc(N3CCCCC3)nn2)c(C)c1CCC(=O)Nc1cccc(F)c1	1	-8	14	0	64*	12
C[C@H]1CN([C@@H](C)CO)C(=O)Cc2cc(NC(=O)Nc3ccccc3)ccc2O[C@H]1CN(C)C(=O)Nc1ccc(C(F)(F)F)cc1	x	x	x	x	0	x
COc1cccc(NC(=S)Nc2ccc(F)cc2)c1	-15	4	5	-1	6	3
CC1CCN(c2ccc3c(c2)S(=O)(=O)c2cccc(C(=O)NCc4ccc(F)cc4)c2C3=O)CC1	-1	i	29	2	70*	9
Cc1ccc(NC(=O)COc2ccc(/C(N)=N/O)cc2)cc1C	14*	-15	0	-2	-5	-5
O=C1NN(c2cccc(Br)c2)C(=O)/C1=C\c1ccc(O)cc1	15*	-3	1	1	-9	4
Nc1ccc2c(c1)Cc1cc(Cl)c(Cl)cc1-2	15*	-3	10	0	x	9
Cc1onc(-c2ccccc2)c1C(=O)N1CCCN2C(=O)c3ccccc3C21 (centres undefined)	1	-3	2	2	-2	-2
C/C=C/c1ccc2c(c1)O[C@@H](CN(C)C(=O)Nc1ccc(F)cc1)[C@H](C)CN([C@H](C)CO)S2(=O)=O	x	x	x	x	-2	x
CN(Cc1ccccc1)c1ncnc2c1cnn2-c1ccccc1	0	-4	16	x	40	-6
O=C(CCc1c[nH]c2ccccc12)N1CCCC1	-5	-11	8	-1	4	-2
COc1ccc(S(=O)(=O)N2CCOCC2)cc1NC(=O)COc1ccc(C)cc1	18*	-5	6	-3	7	2
CCCC(=O)Nc1ccc2c(c1)C(=O)N(C)[C@@H]1CC[C@H](CC(=O)NCc3cccc(F)c3)O[C@@H]1CO2	x	x	x	x	-5	x
CC(C)(C)c1ccc(C(=O)NCCC(=O)N2CCCC2)cc1	-1	-3	-2	1	47*	9
C[C@@H]1C(c2cccc(Cl)c2)=NN(c2ccc(Br)cc2)[C@H]1C(=O)N1CCOC1=O	21*	-2	9	x	-7	14
O=C(NC1CCC1)[C@H]1[C@H](CO)[C@H]2Cn3c(ccc(C4=CCCC4)c3=O)[C@@H]1N2CC1CC1	x	x	x	x	5	x
C[C@@H]1CN([C@H](C)CO)C(=O)c2cc(NC(=O)Nc3cccc4ccccc34)ccc2O[C@@H](C)CCCCO[C@H]1CN(C)Cc1ccc(C(=O)O)cc1	x	x	x	x	-1	x
O=C(Nc1cc(F)ccc1F)N[C@H]1C=C[C@@H](CC(=O)N2CCc3ccccc3C2)O[C@H]1CO	x	x	x	x	6	x
Cc1cccc2cc(/C=C3\N=C(c4ccccc4)OC3=O)c(N3CCOCC3)nc12	0	8	82	-2	-9	32*
Cc1ccc(C)c(S(=O)(=O)/N=C2\C=C(NS(=O)(=O)c3ccccc3)C(=O)c3ccccc32)c1	-3	3	39*	-1	-7	29*
O=C1c2ccccc2C(=O)c2c1ccc(C(=O)N1CCCCC1)c2NCCO	12*	-15	40*	-1	-7	6
CN(Cc1c(C(=O)N/N=C/c2cccc(Cl)c2)nnn1-c1nonc1N)c1ccccc1	21*	-6	4	1	-5	16
SMILES	GRIN3A LBD mod	Vif inh	SKN-1 block	SMARCA2 act	esBAF inh	NadD block
C[C@@H]1CN([C@H](C)CO)C(=O)Cc2cc(NC(=O)c3ccncc3)ccc2O[C@H]1CN(C)Cc1ccccc1	x	x	x	x	0	x
Cc1cccc(S(=O)(=O)N[C@@H]2CC[C@@H](CCn3cc(-c4ccccn4)nn3)O[C@@H]2CO)c1	x	x	x	x	1	x
C[C@H]1CN([C@@H](C)CO)S(=O)(=O)c2ccc(C#CCN(C)C)cc2O[C@H]1CN(C)C	x	x	x	x	5	x
CCC(=O)Nc1ccc2c(c1)OC[C@@H](C)N(C(=O)Cc1ccccn1)C[C@H](C)[C@@H](OC)CN(C)C2=O	x	x	x	x	1	x
C[C@@H]1CN([C@H](C)CO)C(=O)c2cc(C#CCc3ccccc3)cnc2O[C@@H]1CN(C)Cc1ccc(C(=O)O)cc1	x	x	x	x	-2	x
C[C@H](CO)N1C[C@H](C)[C@@H](CN(C)Cc2ccc(Cl)c(Cl)c2)Oc2ccc(NS(=O)(=O)c3cccs3)cc2CC1=O	x	x	x	x	20	x

Assay outcomes as filed in PubChem.
